Several values for one entry are separate records, joined by “and”; a condition that tells them apart may be missing. Equal entries are not always repeated. The whole screen tested about 350,000 compounds, of which about 2,100 (0.6%) were called active.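 How the source made its calls: active means inhibition of the ligand-induced calcium signal above about 50% at the single tested concentration (limit read from the data); inactive means the rest.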 The full list was thinned out, with actives kept by preference. More than one record can exist for a structure, and the calls need not agree.
Experiment: antagonists of CRF-BP/CRF-R2 complex, primary screen, cell-based, HEK293, calcium dye fluorescence, uHTS (AID 588475)
Details: CRF-induced calcium fluorescence, at 11.8 µM, stronger effect = higher value

inhibition, active:
CCN(CC)C(=O)CSc1ncnc2c1cnn2-c1ccccc1 55.8%
Cc1nn2c3ccccc3nc2n(C)c1=O 83.2%
O=C1c2ccccc2-c2ncnc3c(N4CCOCC4)cc(N4CCOCC4)c1c23 54%
Cc1cc(OCCCC(=O)Nc2cc(S(=O)(=O)N3CCOCC3)ccc2N2CCOCC2)ccc1Cl 62.5%
Cc1ccccc1Nc1scc(-c2ccc(Br)cc2)[n+]1-c1ccccc1C 56.5%
Cc1ccc2nc(N3C(=O)C(O)=C(C(=O)c4ccco4)C3c3cccc(O)c3)sc2c1 (centres undefined) 51.9%
Cc1ccccc1N1CCN(C2CCCN(C(=O)c3cn4c(C)cccc4n3)C2)CC1 (centres undefined) 53.6%
Clc1ccc(Cl)c(Oc2ccc(Oc3nc(Cl)ccc3Cl)cc2)n1 55.5%
Fc1ccccc1CNC(=S)Nc1ccc(Cl)cc1 66%
O=C(Cn1cnc([N+](=O)[O-])n1)NCCc1ccccc1 67.5%
O=C(O)CC(SCC(=O)Nc1ccc(Br)cc1)C(=O)O (centres undefined) 57.3%
Cc1ccc(NS(=O)(=O)c2cccs2)cc1S(=O)(=O)N1CCCCCC1 122%

inhibition, 66.6% (active) and 12.6% (inactive):
CN(CCOc1ccc(CC2SC(=O)NC2=O)cc1)c1ccccn1 (centres undefined)

inhibition, inactive:
Nc1ncnc2c1ncn2[C@@H]1O[C@H](CNS(=O)(=O)c2ccc(-c3ccno3)s2)[C@@H](O)[C@H]1O 3.06%
COc1ccc(C(CC(=O)Nc2ccc(C)cc2)NC(=O)C(F)(F)F)cc1 (centres undefined) -3.52%
O=C(Cc1ccc(Br)cc1)NCCc1ccccc1 -0.6%
O=C(NCC(=O)N(c1ccccc1)C(C(=O)NCC1CCCO1)c1ccccc1)c1cccs1 (centres undefined) -1.33%
COC(=O)C1=CN(Cc2ccc(OC)cc2)C=C(C(=O)OC)C1c1ccc(O)c(OC)c1 -26.4%
Cc1ccccc1C(CC(=O)c1cccs1)C(C#N)C#N (centres undefined) -24.6%
Cc1cccc(C(=O)C(O)(c2ccccc2)C2CCCCC2=O)c1 (centres undefined) -14%
Cc1ccccc1-n1c(SCC(=O)Nc2cccc3ccccc23)nc(O)cc1=O -4.41%
CN(Cc1ccc(CNC[C@H]2O[C@@H](n3cnc4c(N)ncnc43)[C@H](O)[C@@H]2O)o1)S(C)(=O)=O 15.6%
COCC(=O)N1CCc2ccc(NC(=O)c3ccccc3Cl)cc2C1 6.03%
CC(NC(=O)COC(=O)C1CCN(S(=O)(=O)c2ccccc2C(F)(F)F)CC1)c1ccccc1 (centres undefined) -1.56%
Cc1nn(-c2ccccc2)c(Cl)c1/C=N/NC(=O)c1nn(C)cc1[N+](=O)[O-] 15.5%
C[C@@H]1CN([C@H](C)CO)C(=O)CCCn2nncc2CO[C@@H]1CN(C)C(=O)OCc1ccccc1 -0.52%
O=C(CCNC(=O)Cn1ccc2ccccc2c1=O)NCCC1=CCCCC1 -1.26%
CC(C)Oc1ccc(Cc2n[nH]c(=S)n2Cc2ccccc2)cc1Cl 2.65%
CCC(C)C(NC(=O)C1CCC(=O)N1C(=O)OCc1ccccc1)C(=O)NC(C(=O)N1CCCC1C(N)=O)C(C)CC (centres undefined) 2.28%
O=C(NC1CC1)C1CCCN(C(=O)NC2CCCCC2)C1 (centres undefined) 1.71%
CCCC(=O)Nc1cc(OCC)c(NC(=O)NC2CCCCC2)cc1OCC 15.3%
Cc1ccc(OCc2nnc(NC(=O)OCC(C)C)s2)cc1 -2.73%
O=S(=O)(Nc1ccccc1N1CCOCC1)c1ccc(Cl)s1 -0.68%
Cc1ccccc1-c1cc(C(=O)NCc2cccs2)n(CC2CC(c3cccnc3)=NO2)n1 (centres undefined) 9.77%
CCCN(CC(=O)Nc1ccccc1C)C(=O)c1ccc2[nH]c3c(c2c1)CC(C)CC3 (centres undefined) -10.4%
CC(C)CCOc1ccc(C(=O)Nc2cc(S(=O)(=O)N3CCOCC3)ccc2N2CCOCC2)cc1 19.1%
Cc1cccc(OCCC(=O)Nc2cc(S(=O)(=O)N3CCCCC3)ccc2N2CCOCC2)c1 -1.67%
O=C(NNC(=S)NC1CC2CCC1C2)c1ccc(Cl)cc1 (centres undefined) -9.96%
CCc1c(C)nc(N)n2c(SCC(=O)NC3CCCCC3)nnc12 -4.43%
CCOc1cccc(=O)c2c(C)n(CC3CCCO3)c(C)c12 (centres undefined) -12.3%
O=C(NCCCN1CCOCC1)c1ccccc1NS(=O)(=O)c1ccc(Br)cc1 1.32%
O=C(N[C@@H]1C/C=C\C[C@@H](CC(=O)N(CCO)Cc2ccccc2)C(=O)N[C@H](Cc2ccccc2)COC1=O)OCC1c2ccccc2-c2ccccc21 1.02%
CS(=O)(=O)N(Cc1nc2sc3c(c2c(=O)[nH]1)CCCC3)C1CCCCC1 -0.95%
Cc1ccc(C)c(NC(=O)COC(=O)CSc2ccccc2)c1 6.02%
COc1ccc(C2(c3ccc(OC)cc3)NC(=O)N(CC(=O)Nc3cc(C)on3)C2=O)cc1 -31.2%
Cc1ccc(C)c(S(=O)(=O)N2CC(=O)Nc3ccccc32)c1 -4.23%
COc1ccc(S(=O)(=O)N2CCN(C(=O)c3cccs3)CC2)cc1OC 22.7%
Cc1nn(-c2ccccc2)c(C)c1/C=C/C(=O)OC(C)C(N)=O (centres undefined) 23.7%
Cc1nc2c(-c3ccccc3)c(C)[nH]n2c(=O)c1Cl 42.5%
COC(=O)C1=CO[C@@H](O[C@@H]2O[C@H](CO)[C@@H](O)[C@H](O)[C@H]2O)C2C1C[C@H](O)[C@@H]2C (some centres undefined) 1.31%
CCc1nn(CC(=O)N2CCN(CC)CC2)c(=O)c2cccn12 -5.15%
O=C(COc1ccc(NC(=O)c2ccccc2[N+](=O)[O-])cc1)c1ccc(F)cc1 20.8%
COc1ccc(SC[C@H](Cc2ccccc2)N2CCN(CCc3ccccc3)CCC2=O)cc1 -0.63%
COc1cc(OC)cc(C(=O)Nc2ncc3c(n2)CC(C)(C)CC3=O)c1 20%
CC1CN/C(=C\C(=O)c2ccc(Br)cc2)C(=O)N1 (centres undefined) 12.3%
O=C(Nc1ccc(Br)cc1)c1cc(S(=O)(=O)Nc2ccccn2)ccc1Cl -2.82%
COc1ccccc1-n1c(C)nc2cc(C(=O)NCc3ccc4c(c3)OCO4)ccc21 20.9%
O=C(NNC(=S)NCCCN1CCOCC1)c1ccncc1 1.88%
CCCCN(CC)CCNC(=O)CCNC(=O)Cn1ccc2ccccc2c1=O -0.99%

Reference: PubChem BioAssay AID588475 (Sanford-Burnham Center for Chemical Genomics, 2011)
